# From PubChem BioAssay
# Compounds with a hit are over-represented: about 0.99% of the library has one in this group of screens.
# TRHR enhancer = allosteric enhancers of human TRH receptor; P34981; TRHR cells, fluo-8 calcium fluorescence, EC20 TRH enhancement; enhancement, % at 2 µM; 360,000 tested, 0.66% active; in the data active = enhancement above about 30%; also: 0% is about no effect
#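 TRHR-expressing cells loaded with fluo-8 calcium dye were read kinetically (ex 480/em 530) during compound addition, then stimulated with an EC20 of TRH (10 nM final). Enhancement of the Gq-mediated intracellular calcium response was scored.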
# TRPML1 ag = agonists of human TRPML1 channel; TRPML1-expressing cells, Ca2+ dye fluorescence, FDSS; activation, % (test concentration not listed); 410,000 tested, 0.12% active; AID 624414; in the data active = activation above about 50%; inconclusive = mostly about 30% to 49%; also: 0% is about no effect
#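 Agonist activity was taken from a 110 s kinetic Ca2+ dye read on the FDSS after pinning compounds onto TRPML1-DL cells. The cells were seeded at 1,500/well with Tet inducer, incubated about 16 h, then dye-loaded at room temperature.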
# TRHR ag = activates the human TRH receptor | TRHR cells, calcium flux fluo-8, FDSS agonist mode | activation, % at 2 µM | 360,000 tested, 0.18% active; in the data active = activation above about 30%; also: 0% is about no effect
#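 In this calcium-flux screen, cells bearing human TRHR are dye-loaded with fluo-8, baselined for 10 cycles, then exposed to library compounds; positive kinetic calcium responses during the agonist phase mark hits, with TRH as control.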
# TRPV1 potentiator = enhances activation of the human vanilloid receptor TRPV1. Q8NER1. TRPV1-expressing cells, Fluo-8 calcium influx, capsaicin EC20 potentiation. potentiation, % at 8.33 µM. 320,000 tested, 0.02% active. AID 540277; in the data active = potentiation above about 80%; inconclusive = between about 30% and that limit; also: 0% is about no effect
# Target sequence (Q8NER1 whole entry, looked up): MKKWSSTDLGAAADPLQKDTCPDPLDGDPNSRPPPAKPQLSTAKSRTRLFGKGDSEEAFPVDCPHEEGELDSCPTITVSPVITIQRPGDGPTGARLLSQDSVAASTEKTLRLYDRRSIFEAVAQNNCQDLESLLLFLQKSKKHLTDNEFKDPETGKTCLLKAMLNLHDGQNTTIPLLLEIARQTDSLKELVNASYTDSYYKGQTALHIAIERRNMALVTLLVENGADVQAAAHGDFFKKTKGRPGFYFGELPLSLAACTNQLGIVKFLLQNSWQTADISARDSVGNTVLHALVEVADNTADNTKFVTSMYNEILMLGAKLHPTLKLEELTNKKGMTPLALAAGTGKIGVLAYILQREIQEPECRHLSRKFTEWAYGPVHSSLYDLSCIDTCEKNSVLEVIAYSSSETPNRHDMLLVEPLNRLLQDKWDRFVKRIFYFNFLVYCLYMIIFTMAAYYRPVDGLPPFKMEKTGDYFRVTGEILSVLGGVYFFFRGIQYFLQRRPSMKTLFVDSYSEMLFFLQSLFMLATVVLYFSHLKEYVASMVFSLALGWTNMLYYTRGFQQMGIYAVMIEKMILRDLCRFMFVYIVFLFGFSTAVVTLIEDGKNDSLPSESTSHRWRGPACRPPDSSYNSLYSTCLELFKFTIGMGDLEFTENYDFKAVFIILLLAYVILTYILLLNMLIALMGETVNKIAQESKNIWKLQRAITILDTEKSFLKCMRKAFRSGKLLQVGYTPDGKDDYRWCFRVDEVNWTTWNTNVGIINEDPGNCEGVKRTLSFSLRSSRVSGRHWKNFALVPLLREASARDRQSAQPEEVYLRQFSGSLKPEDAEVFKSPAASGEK
#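 Fluo-8 calcium influx in TRPV1-expressing cells, kinetic read (ex 480/em 520 nm). Compound added and read 3 min for agonist activity, followed by capsaicin at EC20 final and 2 min further read for enhancement.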
# TRPV1 agonist = agonists of human vanilloid receptor 1 (TRPV1) | Q8NER1 | TRPV1-expressing cells, Fluo-8 calcium influx, agonist mode | activation, % at 8.33 µM | 320,000 tested, 0.19% active | AID 540275; in the data active = activation above about 80%; inconclusive = between about 30% and that limit; also: 0% is about no effect
#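 TRPV1-expressing cells were cultured overnight at 35.5C and loaded with Fluo-8 calcium dye for 40 to 90 min at room temperature. After a 10 s baseline, compound was added and calcium influx was read kinetically for 3 min (ex 480/em 520 nm).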
# TRPML1 blocker = inhibitors of human TRPML1 channel. activity change, negative = inhibition, % (concentration not given with the values). TRPML1-inducible cells, Ca2+ dye fluorescence, FDSS; hits give low values; inhibition of EC80 agonist-evoked calcium signal. 390,000 tested, 0.02% active. Q9GZU1. AID 624415; in the data active = activity change below about -50%; inconclusive = between about -30% and that limit;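 also: stimulus is agonist 54-4 at its EC80 concentration; % is scaled to controls: 0 for no effect and ±100 for the full control effect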
#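 Tet-induced TRPML1-DL cells loaded with Ca8 no-wash calcium dye were read kinetically on FDSS. Compound addition was followed by EC80 agonist 54-4 (4 uM final); inhibition was read over 110 s.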
# * marks the source's active call; other numbers are inactive results; ? = inconclusive; . = no result given; ! = not confirmed by another sample.
SMILES,TRHR enhancer,TRPML1 ag,TRHR ag,TRPV1 potentiator,TRPV1 agonist,TRPML1 blocker
CCCC(=O)N(c1ccc2oc3c(c2c1)CCCC3)S(=O)(=O)c1ccc(CC)cc1,-11.4,63.8*,1.5,.,.,-24.9
Cc1cc(C)n(CCN(C)c2nc3nonc3nc2N2CCCCC2)n1,2.4,-0.9,0.1,4.2,1.0,-1.5
COc1ccc(Nc2c(-c3ccc(OC)cc3)nc3cnccn23)cc1,34.2*,0.4,-1.4,-12.3,3.1,26.4
Cc1ccc(C(=O)CCC(=O)OCC(=O)Nc2nnc(-c3ccccc3)o2)cc1,40.5*,0.4,0.5,12.8,-4.3,72.5
COc1cccc(Nc2ncnc3c2cnn3-c2cccc(C)c2)c1,9.0,0.1,-0.3,-23.6,23.4,10.4
O=C(O[C@H]1[C@H](Cc2ccccc2)NS(=O)(=O)[C@H]2C[C@@H]3C=C[C@]12O3)c1ccccc1Br,.,0.1,.,.,.,.
COc1ccc(NC(=O)c2sc3nc(Cc4ccccc4)cc(C(F)(F)F)c3c2N)cc1OC,31.9*,0.1,2.5,2.5,8.9,-3.9
CCc1ccc(/C=N/NC(=O)c2nnn(-c3nonc3N)c2C(C)C)cc1,40.8*,1.4,25.2,-40.1,17.1,2.3
CC1CCCN(CC(=O)N2c3ccccc3Sc3ccccc32)C1 (stereo not given),36.4*,-0.1,0.2,-11.1,13.9,8.2
O=C(NCCC1=CCCCC1)c1ccc([N+](=O)[O-])cc1,-5.3,2.0,-1.8,-20.4,88.9*,16.7
Cc1[nH]c2ccccc2c1C(=O)COC(=O)c1ccccc1SCC(=O)N1CCCC1,.,-0.4,.,.,.,.
O=C1N=C(N2CCCCC2)S/C1=C\c1ccc(Br)cc1,-0.4,0.3,-0.2,6.5,86.6*,1.4
O=C(Nc1ccc(C(=O)c2ccccc2)cc1)c1ccccc1,-6.3,-0.2,1.2,5.3,?,9.0
N#Cc1cc(C(=O)c2ccccc2O)cn(-c2nccs2)c1=O,30.3*,64.2*,292.2*,-16.5,87.1*,-23.4
Nc1nc2ncn(COCCO)c2c(=O)[nH]1,.,0.0,.,.,.,.
CCOc1c(Nc2ccc(C(C)C)cc2)c(=O)c1=O,-1.8,-1.3,-1.0,-0.7,83.4*,24.8
O=C(NC(=S)Nc1ccc(N2CCCCC2)cc1)c1cccs1,1.0,1.1,1.0,-19.9,10.0,-17.1
CC1=CC(C)(C)Nc2ccc(C)cc21,-4.0,0.4,0.0,3.8,2.5,6.7
COC(=O)C(C)(C)ONC(=O)Nc1ccccc1[N+](=O)[O-],30.6*,-0.6,0.3,-6.7,1.5,51.0
COc1ccccc1Nc1ncnc2c1cnn2-c1cccc(C)c1,5.8,-0.2,-0.4,5.3,85.1*,0.3
C=C1NN(Cc2ccccc2)C(=O)N1c1ccc(OCc2ccccc2)cc1,.,-0.8,.,.,.,.
Cc1ccc(-n2ncc(C(=O)N3CCN(c4cccc(C)c4)C(C)C3)c2C2CCN(C(=O)OC(C)(C)C)CC2)cc1 (stereo not given),7.8,73.0*,-0.8,.,.,-28.0
Cc1c(Cn2cnc3c(cnn3C(C)(C)C)c2=O)cccc1C(F)(F)F,.,1.1,.,.,.,11.9
CCc1nc(Nc2ccc3c(c2)OCCO3)c2oc3ccccc3c2n1,-1.4,1.8,1.7,-5.8,89.5*,-0.4
O=C(CCSc1ccc(Cl)cc1)c1ccco1,-2.3,1.7,-0.7,-6.5,7.2,-0.5
SMILES,TRHR enhancer,TRPML1 ag,TRHR ag,TRPV1 potentiator,TRPV1 agonist,TRPML1 blocker
Cc1ccc2[nH]c(=O)c3cc(C(=O)N(CCCOC(C)C)Cc4ccco4)sc3c2c1,41.6*!,2.5,1.6,0.8,12.7,8.1
CCOC(=O)C(/C=C(\C#N)C(=O)OCC)=C(/N)N1CCN(c2ccc(Cl)cc2)CC1,3.8,68.5*,1.1,10.2,-0.5,-9.8
CC(C)(C)OC(=O)N1CCC(c2c(C(=O)N3CCN(C4CCCCC4)CC3)cnn2-c2cccc(Cl)c2)CC1,20.9,91.5*,6.7,.,.,-23.2
COC(=O)c1cccc(NC(=O)c2ccc3c(c2)C(=O)N(C(C)(C)C)C3=O)c1,0.9,2.3,0.2,-12.4,107.3*,-0.2
COc1ccc(Nc2c(-c3ccc(C)cc3)nc3cnccn23)cc1,0.0,2.7,-0.5,-2.9,4.4,16.9
Cc1cc(C)n(Cc2ccc(Cl)cc2Cl)c(=O)c1S(=O)(=O)c1ccccc1,9.4,71.3*,-1.3,-10.8,-0.1,-2.6
COc1cc(N)c(N)cc1OC,.,0.0,.,.,.,.
c1ccc(CNCc2nnc(-c3cc4ccccc4[nH]3)o2)cc1,0.4,.,0.9,.,.,.
Nc1nonc1C(=O)N/N=C/c1cc(Br)ccc1O,11.1,13.2,45.2*,-15.4,?,13.6
O=C(CNC(=O)c1ccccc1)OC(CCc1ccccc1)C(=O)Nc1cc(C(F)(F)F)ccc1Cl (stereo not given),-17.2,.,2.2,.,.,.
CC(C)(C)OC(=O)N1CCC(c2c(C(=O)N3CCN(C4CCCCC4)CC3)cnn2-c2ccc(F)cc2)CC1,-9.1,-0.4,-1.0,-5.0,3.8,-13.3
COCCN(C(=S)Nc1ccccc1C)C(C)c1cccnc1 (stereo not given),15.1,0.4,-1.6,-11.9,1.5,36.0
CCOc1ccc(CCNC(=O)c2cccc(NC3=NC4CS(=O)(=O)CC4S3)c2)cc1 (stereo not given),33.9*,-0.2,-0.9,-6.7,2.0,-1.5
C[N+]1(CC(=O)c2ccc3c(c2)CCCC3)CCOCC1,.,-0.9,.,.,.,.
CCc1ccc(NC(=O)c2onc(C)c2Cl)cc1,-7.7,2.0,0.9,-6.5,89.4*,-4.1
COc1ccc(OC)c(/C=C/c2nc3ccccc3nc2C)c1,.,1.6,.,.,.,.
O=S(=O)(c1cccc(Br)c1)N1CCN(c2nc(-c3cccs3)nc3ccccc23)CC1,.,-0.6,.,.,.,.
O=c1[nH]c(-[n+]2ccccc2)c(/C=N/NC([S-])=Nc2ccccc2)s1,3.3,3.1,56.5*,-10.2,?,-1.5
Cc1ccc(C(=O)NCCc2nnc3ccc(SCC(=O)N4CCCC4)nn23)cc1,-3.2,0.5,0.9,-1.3,0.4,-12.2
Cc1c2ccccc2nc2c(F)c(NC(C)C)c(F)c(F)c12,6.1,13.8,39.6*,-8.4,19.1,-2.7
CC12CCC(=O)N1C(C(=O)Nc1ccccc1F)CS2 (stereo not given),-0.1,-0.1,0.6,11.9,-0.2,21.5
CN(Cc1ccccc1)c1ccc(C=O)cc1,.,-1.4,.,.,.,.
O=C(CN1CCCCCC1)N1c2ccccc2Sc2ccccc21,1.5,-0.1,1.5,-0.5,2.0,-2.5
